Consider 68 compounds from ChEMBL document CHEMBL4513216, “Probing the Open Global Health Chemical Diversity Library for Multistage-Active Starting Points for Next-Generation Antimalarials” (ACS Infect Dis, 2020).

The campaign covered roughly 69,000 compounds. About 8,600 (12%) showed an effect of 50% or more. Many of the other results were omitted from the sample, so strong results are more common in it than they were.

The test has as its system Plasmodium berghei. Nature of the test: Screen against P. berghei liver stage (PbLuc), transformed with Luciferase, at 10uM. The format is functional, HepG2. To be noted: tested at 10 uM.
Take `O=C(C1CC(F)(F)C1)N1C[C@@H]2CN(Cc3ccsc3)CCO[C@@H]2C1`: the INHIBITION was 41.6%.
To `O=C(Nc1ccccc1-c1ccccc1)N1C[C@@H]2CNC[C@]2(C(=O)O)C1` belongs 55.4%; to `Cn1cc(-c2nc(CN3CCCCC3Cn3cncn3)cs2)cn1` (stereo not drawn), -91.6%.
Then `Cc1cc2c(cc1CNC(Cc1cccs1)c1nccs1)OCO2` (stereo not drawn), with 28.375%; and `CNC(=O)C1CN(Cc2c[nH]cn2)CCN(C2CCOCC2)C1` (stereo not drawn), with 25.6%.
To `O=C(C1CCCC1)N1CCn2c(nnc2C2CCCNC2)C1` (stereo not drawn) belongs -1.45%.
Take `Cc1cccc(N2CC[C@H]3[C@H](CO[C@@H]3CN(C)Cc3ccco3)C2)n1`: the INHIBITION was determined as 65.3%.
Then `CC1CCc2nn(CCNC(=O)c3ccco3)c(=O)cc2C1` (stereo not drawn), with -16.9%.
Then `Cc1ccc(C(=O)N(CC(=O)O)CC(C)C)cc1F`, with 39.7%; and `COCc1nc(CNc2cc(C)on2)cs1`, with 51.7%.
Then `Cc1cc(C(=O)N2CCC(CCn3cccn3)CC2)c(C)o1`, with 39.5%.
As for `O=C(O)c1ccc(N2CCC(Oc3cccc(F)c3)CC2)nc1`, the INHIBITION came to 32.2%.
Then `O=C1c2cc(Br)cc(Br)c2OCC1(CN1CCCC1)CN1CCCC1`, with 59%; and `CC1(C)CC1(C(=O)N1CC(c2cccnc2)C1)c1ccccc1F` (stereo not drawn), with 28.7%.
To `Cn1ccnc1CN1CCC2(CC1)CC(N1CCCC1)c1ccccc12` (stereo not drawn) belongs 24.6%.
To `C=Cn1ncc(CN2C[C@@H]3CCCN3C[C@@H]2Cc2ccccc2)c1C` belongs 50%; to `COc1ccc(C)c(NC(=O)NCc2cccc(N(C)C)n2)c1`, -35.2%; to `Nc1nc(N)c2c(n1)OC1(CCN(C(=O)CC3CCCNC3)CC1)C2` (stereo not drawn), 27.1%.
As to `CN(C)CCN1CCCC12CCN(C(=O)c1cnccn1)CC2`, the INHIBITION was determined as 24.9%.
To `COc1cccc(CN2C[C@H]3CC[C@H]2C3)c1OCCN1CCOCC1` belongs -14.5%; to `CN1C(=O)CCCC12CCCN(Cc1cccs1)C2` (stereo not drawn), -2.35%; to `CSC(C)C(=O)N(C)CCCc1cc(-c2ccccc2)no1` (stereo not drawn), 57.75%.
In the case of `O=C1CNc2ncnc(Nc3cccc(Cn4cccn4)c3)c2N1`, the INHIBITION worked out at 46.1%.
Then `CN(C)C(=O)N1C[C@H]2CC[C@@H](C1)N(C/C=C/c1ccc(F)cc1)C2`, with -27.7%.
Then `Cc1ccc(CCC(=O)N2CCOCC2c2ncon2)c(C)c1` (stereo not drawn), with -56.7%.
As to `Cc1nc(COC[C@H]2CC[C@H]3[C@H](CCN3c3ncccn3)O2)cs1`, the INHIBITION is on record as 42.7%.
Then `COCCC(Cc1cccc(Br)c1)C(=O)NCC(N)=O` (stereo not drawn), with 12.3%; and `CCCc1nc(C)c(C(=O)Nc2cccc(C)n2)s1`, with 1.45%; and `O=C(c1n[nH]cc1Cl)N1CCOC(Cc2cccc(C(F)(F)F)c2)C1` (stereo not drawn), with 75.9%.
Then `Cc1cc(-c2cncnc2)nc(C2CCCN2S(C)(=O)=O)n1` (stereo not drawn), with 31.3%; and `Cc1ccc(C(=O)N2CCCCC2CN(C)C)cc1` (stereo not drawn), with 21.8%.
For the compound `COc1ccc(-c2cc(C(=O)NCCCn3ccnc3C)n(C)n2)cc1`, the INHIBITION is on record as 18.3%.
Then `Cc1cnc(C(=O)N2CCC(C(=O)c3cc(F)ccc3F)CC2)cn1`, with -121%.
For the compound `Cc1csc(CN2C[C@@H]3CN(C)CCO[C@@H]3C2)n1`, the INHIBITION worked out at 57.5%.
As for `CC(=O)Nc1nc(CN2CCCC2Cn2cccn2)cs1` (stereo not drawn), the INHIBITION is listed as 13.7%.
To `COCc1ncc(CN2CCC(Oc3ccccc3C)CC2)cn1` belongs 26.8%.
For `OCCN1CCC(Cc2nccs2)CC1`, the INHIBITION is on record as 13.955%.
To `CC(C)C1SCC(=O)Nc2c1c(O)nn2C1CCCCC1` (stereo not drawn) belongs 74.4%; to `Cc1nsc(N2CCN(CC(=O)NCc3ccc(F)cc3)CC2)n1`, 40.9%; to `Cc1ccc2c(c1)C1(CCN(C(N)=O)CC1)CN2CC1CC1`, 44.8%.
To `CS(=O)(=O)N1CCOCC2(CCN(Cc3ccoc3)CC2)C1` belongs 35.5%; to `Nc1cc(C(=O)N2CCCC3(C=Cc4ccccc4O3)CC2)ccn1` (stereo not drawn), 34.8%; to `O=C(Nc1ccccc1)N1C[C@@H]2C[C@H](C(=O)N3CCOCC3)[C@H](C1)O2`, 55.4%.
To `Cn1cc(CC2CC(=O)N(Cc3ccc(Cl)cc3)C2=O)cn1` (stereo not drawn) belongs 8.12%; to `CCc1nc2c(s1)C(N(C)C(=O)c1cc[nH]n1)CCC2` (stereo not drawn), 28.6%.
In the case of `CN(C)C(=O)NC1COC2(CCN(C(=O)Nc3ccccc3)CC2)C1` (stereo not drawn), the INHIBITION came to 42.1%.
Take `Cc1cc(NC(=O)Cn2ccc(-c3ccc4c(c3)OCO4)n2)n(C)n1`: the INHIBITION is listed as 13.8%.
Then `Cn1cc(CN2CCc3ncnc(N4CCCC4)c3CC2)cn1`, with 30.5%.
On to `CNc1cc(C2CN(C(=O)c3ccccc3)CCO2)nc(C)n1` (stereo not drawn), for which the INHIBITION is 23.9%.
Then `CNc1cc(C)nc(-c2cc(NC)nc3[nH]ccc23)n1`, with -8.51%; and `OCCOc1ccc(NCc2cccc3cccnc23)cn1`, with -37.7%; and `CC1(c2ccccc2)CCCN(Cc2cncn2C2CC2)C1` (stereo not drawn), with 50.7%.
To `COCC1c2c(cnn2CC2CC2)CCN1Cc1ccc(C)o1` (stereo not drawn) belongs -52.7%.
Then `COc1ncc(-c2cc(NCCN(C)C)nc3[nH]ccc23)c(OC)n1`, with 49%; and `CN(C)C(=O)CN1C[C@H]2CC[C@@H](C1)N(Cc1ccc(Cl)cc1Cl)C2`, with 19.1%.
In the case of `CC(C)(C)c1nc(NS(=O)(=O)c2cccc(F)c2)no1`, the INHIBITION is 82.2%.
To `CCc1ccccc1CNC(=O)NCc1cnn(C)c1` belongs 13.9%; to `Cc1nc(C(=O)NS(=O)(=O)c2cccc(C#N)c2)cs1`, 61.1%.
To `O=C(c1ccnnc1)N1CCN2C[C@H](OCc3ccccn3)C[C@H]2C1` belongs -5.05%; to `COCCc1noc(CN2CCCC2Cn2cccn2)n1` (stereo not drawn), 38.8%; to `CN(C)C(=O)CO[C@H]1CN(Cc2ccoc2)[C@@H]2COC[C@H]12`, 39.5%.
For `CSCCC(NC(=O)c1ccc2ccccc2n1)C(=O)NC(C)C` (stereo not drawn), the INHIBITION was 40.5%.
Then `Cc1nc(N(C)C)nc(C)c1NC(=O)c1ccco1`, with -2.74%; and `O=C(NCCC(=O)N1CCCc2ccccc21)c1c(O)cc(F)cc1F`, with 73.9%.
Then `Cc1ccc2[nH]c(C(=O)N3CCC4(CC3)C(=O)NCCN4C)nc2c1`, with 10.4%; and `CC(C)(C)n1ncc2c1NC(=O)CC2c1cccc(O)c1` (stereo not drawn), with -5.22%.
To `Cc1cc(C)c2c(NCc3nncn3C3CCCCC3)ncnc2n1` belongs -41.4%; to `CCCC(NC(=O)c1cc(C)c(F)cc1F)c1nnn[nH]1` (stereo not drawn), 58.5%.
